Screening results: PubChem BioAssay, Pan Lab, Icahn School of Medicine at Mount Sinai
The sample as a whole holds a higher share of hits than the screen did.
RBX1-CUL1 inh: human ROC1-CUL1 E3 ligase inhibition; in vitro K48 di-Ub FRET, acceptor:donor ratio, 45 min; 140,000 compounds, 0.6% hits; AID 1347404; inhibition, % at 10 µM; in the data active = inhibition above about 25%
A number is an active result; – = inactive.

SMILES | RBX1-CUL1 inh
O=c1c(SCc2ccccc2)c(SCc2ccccc2)cnn1-c1ccccc1 | –
N#CC1C(=N)Oc2cc([N+](=O)[O-])ccc2C1c1cccc(O)c1 (configuration not stated) | –
Cc1cccc(C(=O)N2c3cc(F)ccc3-c3c(ssc3=S)C2(C)C)c1 | –
COC(=O)c1ccccc1-n1c(C)cc(/C=C2\C(=O)NC(=S)N(c3ccc(OC)cc3)C2=O)c1C | –
Cc1cc(C)nc(NS(=O)(=O)c2ccc(NC(=O)COc3ccc(Cl)cc3C)cc2)n1 | –
CCc1ccccc1N1CC(C(=O)NC(C)CC)CC1=O (configuration not stated) | –
C=CCn1c(CNc2ccccc2)nnc1SC(C)C(=O)N/N=C/c1ccc(N(CC)CC)cc1 (configuration not stated) | –
CC(=O)Nc1nnc(SCc2ccccc2Cl)s1 | –
CCOC(=O)N1CCN(C(=S)Nc2cc(OC)c(Cl)cc2OC)CC1 | –
COc1ccc(CN2C(=O)O[C@@H]3CN(Cc4cccc(F)c4)C[C@@H]32)cc1OC | –
C/C(=N/NC(=O)CC1N=C(Cc2ccccc2)NNC1=O)c1ccco1 (configuration not stated) | –
COCCN1CCN(C(=O)c2sc3ncnc(NCCc4ccccc4OC)c3c2C)CC1 | –
Cc1cccc(NC(=O)OCCN(CCOC(=O)Nc2cccc(C)c2C)C(=O)C2C(C=C(Cl)Cl)C2(C)C)c1C (configuration not stated) | –
CCOC(=O)c1c(-c2ccco2)csc1NC(=O)CSc1cc(C)c2ccccc2n1 | 91.0
CCOc1cc(/C=C2\SC(=O)N(c3ccc(Cl)cc3)C2=O)cc(Cl)c1O | –
CCC(=O)Nc1ccc(OC(=O)c2ccc(Br)o2)cc1 | –
CCOc1ccc(OCC)c(N2C(=O)NC(=O)/C(=C\c3ccc(OCC#N)cc3)C2=O)c1 | –
NC(=O)CC(C(=O)O)N1C(=O)/C(=C/c2cccc(Br)c2)SC1=S (configuration not stated) | 32.8
Cc1nc2ccccn2c1C(=O)Nc1ccc(C(C)C)cc1 | –
CCc1ccc(N2NC(=O)/C(=C/c3ccc(-c4ccc(S(=O)(=O)Nc5nccs5)cc4)o3)C2=O)cc1 | 93.3
COc1cc(N2CCCC2)c(OC)cc1C=C1C(=O)c2ccccc2C1=O | 48
O=C1C2C(c3ccc(F)c(Cl)c3)OC3(C(=O)c4ccccc4C3=O)C2C(=O)N1c1ccc(Br)cc1 (configuration not stated) | 93.0
Brc1c(I)ncnc1-c1ccccc1 | –
COC1CCCN(C(=O)c2ccc(OC3CCN(C(=O)c4cccnc4)CC3)cc2)C1 (configuration not stated) | –
Nc1c(C(=O)Nc2ccc(F)cc2Cl)sc2nc(-c3ccc(F)cc3)ccc12 | –
SMILES | RBX1-CUL1 inh
N=C1/C(=C/c2ccc(-c3ccccc3)o2)C(=O)N=C2SC(c3ccccc3Cl)=NN12 | –
O=C1NN(c2cccc(F)c2)C(=O)/C1=C/c1ccc(-c2ccc(Cl)cc2)o1 | –
CCOc1cc(CNCc2cccs2)cc(Br)c1OC | –
C=C(C)CSc1nc(N)c2c3c(sc2n1)CN(Cc1ccccc1)CC3 | –
CC(=O)N1CCN(c2ccc(NC(=O)c3ccc(-c4cccc(F)c4)o3)cc2)CC1 | –
O=C(N/N=C/c1cc([N+](=O)[O-])ccc1O)c1ccccn1 | –
COc1ccc(-n2c(-c3ccccc3)nnc2-c2ccc(Cl)cc2)cc1 | –
COc1cccc(N2C(=O)/C(=C/c3ccc(O)cc3)SC2=S)c1 | –
CNCc1cc(Cl)ccc1OCc1ccc(F)cc1 | –
Cc1cccc(/C=N/Nc2cc(N3CCCCC3)nc(N3CCCCC3)n2)c1 | –
COc1cccc(/C=C2\SC(=Nc3ccc(C)c(Cl)c3)NC2=O)c1OCC(=O)O | 97.0
CCOc1ccc2cc(S(=O)(=O)O)ccc2c1N | –
O=C1NC(=S)N(c2cccc(F)c2)C(=O)/C1=C/c1ccc(N2CCCC2)o1 | 26
COc1ccc(/C=C2/C(=N)N3N=C(C(F)(F)F)SC3=NC2=O)c(OC)c1OC | –
CCOc1cc(-c2ccc3c(c2)OCO3)cc(=Nc2cccc(OC)c2)c2c(C)oc(C)c12 | –
CCCCCOc1ccc(C2C(C(=O)c3cc4ccccc4o3)C(=O)C(=O)N2c2nc3ccc(OCC)cc3s2)cc1OC (configuration not stated) | –
COc1ccccc1N=Cc1cc2c(cc1O)OC(=N)C(C#N)C2c1cccc(F)c1 (configuration not stated) | –
CCOc1cc(/C=C2\SC(=S)N(c3ccccc3)C2=O)ccc1OCc1ccc(Cl)cc1Cl | –
COc1ccc(CCN2C(=O)NC(=O)C3C2=NC(=O)C3(NC(=O)c2ccccc2F)C(F)(F)F)cc1OC (configuration not stated) | –
COC(=O)COc1ccccc1/C=C1\C(=O)NC(=O)N(c2ccc(C34CC5CC(CC(C5)C3)C4)cc2)C1=O | 41.5
CCCCn1cnc2c(c(-c3ccccc3)c(-c3ccccc3)n2Cc2ccccc2)c1=N | –
COc1ccc(-n2nc(C(=O)N3CCCCC3)nc2-c2ccccc2)cc1 | –
COC(=O)c1c(I)c(I)nn1C | –
C=CCc1cc(/C=C2\C(=O)NC(=O)N(c3ccc(Br)c(C)c3)C2=O)cc(OCC)c1O | –
Cc1ccc(NC(=O)Cn2c(=O)n(Cc3ccco3)c(=O)c3ccccc32)cc1 | –
SMILES | RBX1-CUL1 inh
Cc1ccc(C(=O)c2coc3c2C(=O)C(=O)c2ccccc2-3)cc1 | –
CC(=O)c1sc(N2C(=O)C(=O)C(C(=O)c3cc4ccccc4o3)C2c2ccc(O)cc2)nc1C (configuration not stated) | –
O=C1NC(=O)C(C=Nc2ccc([N+](=O)[O-])cc2O)C(=O)N1 | –
Cc1ccc(N2NC(=O)/C(=C/c3ccc(-c4ccc(S(=O)(=O)Nc5nccs5)cc4)o3)C2=O)cc1Cl | 98.6
COc1ccc(NC(=O)c2nn(C)c3c2CSc2ccc(C)cc2-3)cc1OC | –
CC12CCC(C(=O)Nc3ccccc3C(F)(F)F)(OC1=O)C2(C)C (configuration not stated) | –
O=C1Oc2ccc3ccccc3c2C(=O)C1CC1C(=O)Oc2ccc3ccccc3c2C1=O (configuration not stated) | 31.9
CC(C)(C)c1ncccc1OC(=O)C12CC3CC(CC(C3)C1)C2 | –
Cc1ccc(-c2ccc(/C=C3/SC(N4CCOCC4)=NC3=O)o2)c(Br)c1 | –
COc1ccc(N=Cc2cc3c(cc2O)OC(=N)C(C#N)C3c2cccc(F)c2)cc1 (configuration not stated) | –
Cc1ccc2ccc3c(c2c1)-c1cccc2ccc(C)c-3c12 | –
CC1CCN(c2c(C#N)c3nnnn3c3ccccc23)CC1 | –
COc1ccc(CNC2CCC(O)CC2)cc1OCC(O)CN1CCCCC1 (configuration not stated) | –
COc1ccc(S(=O)(=O)N2CCSCC2)cc1C(=O)NC1CCCC1 | –
Cc1ccc(-c2ccc(/C=C3/SC(=S)NC3=O)o2)c(Br)c1 | 96
O=C(Cc1ccccc1)Nc1ccc(-c2nc3ccccc3c(=O)[nH]2)cc1 | –
Cc1cc(C)nc(SCCOc2ccc(C(C)(C)C)cc2)n1 | –
N#CCN(CC#N)C(=O)c1cccc(I)c1 | –
Cc1ccc(C(=O)O)cc1-c1ccc(CC2=NC(=O)N(c3ccc(Cl)cc3)C2=O)o1 | 50
CCOc1ccc(/C=C2/SC(=S)N(CN3CCOCC3)C2=O)cc1 | –
CCC1CCc2c(sc(NC(=O)c3c(C)noc3C)c2C(N)=O)C1 (configuration not stated) | 74
O=C1C(=O)c2c(C(=O)c3ccccc3)coc2C(Cl)=C1Cl | 89
CCOc1cc(/C=C2/SC(=Nc3ccc4ccccc4c3)NC2=O)cc(Cl)c1OCC(=O)O | 99.3
CC(C)(C)N=C1N/C(=C\c2ccccc2)C(=O)N1c1ccc(Cl)cc1 | –
C=CCOC(=O)C1=C(C)OC(=N)C(C#N)C1c1ccoc1 (configuration not stated) | –
COc1ccc(OC)c(NC(=O)c2c(NCc3ccc(OC)c(OC)c3)sc3c2CCC3)c1 | –
